Inconclusive results are not listed. Entries that show only a call come without a potency. Activity calls are given as the source filed them. The call rests on the fitted dose curve; in most records, active means well fitted activation curve with a large enough effect in the signal ratio in the repeat runs (not every such curve was filed as active); inconclusive means weak or mixed curves, or effect the other way; inactive means no such curve, though single readings can be large or run the other way; the % refers to the signal ratio.
target: Peroxisome proliferator-activated receptor gamma (Homo sapiens) (UniProt P37231); assay: qHTS assay to identify small molecule agonists of the peroxisome proliferator-activated receptor gamma (PPARg) signaling pathway (AID 743094); details: HEK293H PPARg-UAS-bla, beta-lactamase FRET ratio, 17 h; series mostly up to 57 µM
Sequence (P37231 whole entry, looked up): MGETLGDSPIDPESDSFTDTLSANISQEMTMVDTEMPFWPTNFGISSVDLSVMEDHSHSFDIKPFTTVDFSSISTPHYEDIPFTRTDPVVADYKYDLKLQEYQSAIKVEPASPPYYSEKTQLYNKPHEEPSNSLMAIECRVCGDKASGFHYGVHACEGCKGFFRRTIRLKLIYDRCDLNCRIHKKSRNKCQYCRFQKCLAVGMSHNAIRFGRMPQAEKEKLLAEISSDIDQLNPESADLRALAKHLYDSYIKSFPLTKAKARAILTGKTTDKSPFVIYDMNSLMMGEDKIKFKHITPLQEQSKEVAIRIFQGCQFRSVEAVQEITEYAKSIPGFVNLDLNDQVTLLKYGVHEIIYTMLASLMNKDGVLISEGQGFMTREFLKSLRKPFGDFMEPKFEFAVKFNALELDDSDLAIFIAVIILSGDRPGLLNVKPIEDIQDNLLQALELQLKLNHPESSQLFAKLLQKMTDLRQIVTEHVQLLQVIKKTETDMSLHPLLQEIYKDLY
Method in brief: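 Compounds dissolved in DMSO were added to PPARg UAS-bla HEK293H cells for 17 h at 37C, and reporter expression was quantified by fluorescence intensity after 1 h with LiveBLAzer B/G FRET substrate.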

**Q.** Which Potency does the source give for `Oc1cc(Cl)cc(Cl)c1Cl` here?
**A.** inactive

**Q.** `OC[C@H]1O[C@H](O[C@H]2O[C@H](CO)[C@@H](O)[C@H](O)[C@H]2O)[C@H](O)[C@@H](O)[C@@H]1O` was tested. Which Potency did it give?
**A.** inactive

**Q.** How did the Potency turn out when `CN1CCN2c3ccccc3Cc3ccccc3C2C1` (configuration not stated) was run?
**A.** inactive

**Q.** How did the Potency turn out when `CCCCCC(C)OC(=O)COc1ccc(Cl)c2cccnc12` (configuration not stated) was run?
**A.** inactive

**Q.** For `CN(C)Cc1cc(C(C)(C)C)c(O)c(C(C)(C)C)c1`, which Potency is on record?
**A.** inactive

**Q.** For `Cc1cc(C(C)(C)C)cc(C)c1CC1=NCCN1`, which Potency is on record?
**A.** inactive

**Q.** Which Potency does the source give for `Cc1cc(C)c(/C=C2\C(=O)Nc3ccccc32)[nH]1` here?
**A.** inactive

**Q.** How did the Potency turn out when `Nc1ccc(NCCO)c([N+](=O)[O-])c1` was run?
**A.** inactive

**Q.** `O=C(c1ccc(O)c(O)c1)c1ccc(O)cc1O` was tested. Which Potency did it give?
**A.** inactive

**Q.** Which Potency does the source give for `CC(C)CCOC(=O)/C=C/c1ccccc1` here?
**A.** inactive

**Q.** `C[C@H]1NCc2cc(-c3ccc4c(=O)c(C(=O)O)cn(C5CC5)c4c3OC(F)F)ccc21` was tested. Which Potency did it give?
**A.** inactive

**Q.** `O=S(=O)(O)c1ccc(N=Nc2c(O)ccc3ccccc23)cc1` was tested. Which Potency did it give?
**A.** inactive

**Q.** How did the Potency turn out when `O=c1c(O)c(-c2ccc(O)cc2O)oc2cc(O)cc(O)c12` was run?
**A.** inactive

**Q.** For `O=[N+]([O-])c1ccc(O)cc1C(F)(F)F`, which Potency is on record?
**A.** inactive

**Q.** With `Cl[Si](Cl)(c1ccccc1)c1ccccc1` as the compound, how does the Potency read?
**A.** inactive

**Q.** With `CC(C)(C)c1ccc(C(O)CCCN2CCC(C(O)(c3ccccc3)c3ccccc3)CC2)cc1` (configuration not stated) as the compound, how does the Potency read?
**A.** inactive

**Q.** How did the Potency turn out when `NC(=S)NC(N)=S` was run?
**A.** inactive

**Q.** `CCCCC/C=C\C/C=C\CCCCCCCC(=O)O` was tested. Which Potency did it give?
**A.** inactive

**Q.** `O=C(Nc1ccc2c(O)c(N=Nc3ccc(N=Nc4ccc(S(=O)(=O)O)cc4)cc3)c(S(=O)(=O)O)cc2c1)c1ccccc1` was tested. Which Potency did it give?
**A.** inactive

**Q.** `O=C(O)c1cc(O)c2ccccc2c1O` was tested. Which Potency did it give?
**A.** inactive

**Q.** With `COc1cc(S(=O)(=O)O)c(C)cc1N=Nc1c(O)ccc2cc(S(=O)(=O)O)ccc12` as the compound, how does the Potency read?
**A.** inactive

**Q.** For `CCCCCCCCCCCCCC[N+](C)(C)Cc1ccccc1`, which Potency is on record?
**A.** inactive

From PubChem BioAssay (Tox21)
